About 83,000 compounds went through this panel and 20% of them were active in at least one assay; those are over-represented in the sample as a whole.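 48-hour exposure, single concentration, 96-well plates; percent growth endpoint where 0 means no net growth. Active: below 10.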 Unmarked numbers belong to inactive results. Activity calls are given as the source filed them.
Columns and labels:
Assay in all cases: NCI-60 one-dose screen, 48 h (100 = growth as untreated, 0 = no growth, -100 = all killed)
Conditions in all cases: 10 µM unless noted
T-47D breast = system: T-47D breast
BT-549 breast = system: BT-549 breast
MDA-MB-435 melanoma = system: MDA-MB-435 melanoma
SW-620 colon = system: SW-620 colon
MCF7 breast = system: MCF7 breast
HCT-116 colon = system: HCT-116 colon
KM12 colon = system: KM12 colon
HCC-2998 colon = system: HCC-2998 colon

Cc1ccc2c(n1)C(=O)c1[nH]c3ccccc3c1C2=O
growth (T-47D breast): 23.2%
growth (BT-549 breast): 58.5%
growth (MDA-MB-435 melanoma): -87.6% (active)
growth (SW-620 colon): 48.3%
growth (MCF7 breast): 31.2%
growth (HCT-116 colon): 22%
growth (KM12 colon): 37%

C/C(Nc1ccc(Cl)c(Cl)c1)=C1\CCOC1=O
growth (T-47D breast): 86.6%
growth (BT-549 breast): 87.2%
growth (MDA-MB-435 melanoma): 82.5%
growth (SW-620 colon): 111%
growth (MCF7 breast): 96.1%
growth (HCT-116 colon): 80.7%
growth (HCC-2998 colon): 90.3%
growth (KM12 colon): 96.2%

O=S(=O)(NCCNc1cc(-c2c(-c3cccc(O)c3)nc3sccn23)ccn1)c1ccc(C(F)(F)F)cc1
growth (T-47D breast): -1.89% (active)
growth (BT-549 breast): 26.6%
growth (MDA-MB-435 melanoma): 10.7%
growth (SW-620 colon): 47.3%
growth (MCF7 breast): 16.2%
growth (HCT-116 colon): 26.6%
growth (HCC-2998 colon): 70.6%
growth (KM12 colon): 26.7%

C=C(C)[C@@H]1CC[C@]2(C(=O)NCCNCCN)CC[C@]3(C)[C@H](CC[C@@H]4[C@@]5(C)C/C(=C/c6ccncc6)C(=O)C(C)(C)[C@@H]5CC[C@]43C)[C@@H]12
growth (T-47D breast): 80.8%
growth (BT-549 breast): 95.2%
growth (MDA-MB-435 melanoma): 92.7%
growth (SW-620 colon): 92.7%
growth (MCF7 breast): 97.6%
growth (HCT-116 colon): 83.7%
growth (HCC-2998 colon): 91.6%
growth (KM12 colon): 96.9%

CCN(CC)CCOc1ccc(C(=C(C)c2ccc(Cl)cc2)c2ccc(OCCN(CC)CC)cc2)cc1
growth (T-47D breast): -66.4% (active)
growth (BT-549 breast): -50.6% (active)
growth (MDA-MB-435 melanoma): -95.1% (active)
growth (SW-620 colon): -75.6% (active)
growth (MCF7 breast): -76.5% (active)
growth (HCT-116 colon): -94.1% (active)
growth (HCC-2998 colon): -91.2% (active)
growth (KM12 colon): -79% (active)

C#CCOc1ccc2ncnc(Nc3cccc(NC(=O)C=C)c3)c2c1
growth (T-47D breast): 70.6%
growth (BT-549 breast): 46.6%
growth (MDA-MB-435 melanoma): 69.1%
growth (SW-620 colon): 90.3%
growth (MCF7 breast): 60.5%
growth (HCT-116 colon): 74.4%
growth (HCC-2998 colon): 90.8%
growth (KM12 colon): 83.5%

Nc1c(C(=O)Nc2ccncc2)sc2nc3c(cc12)CCCCCC3
growth (T-47D breast): 49.9%
growth (BT-549 breast): 69.4%
growth (MDA-MB-435 melanoma): 96%
growth (SW-620 colon): 103%
growth (MCF7 breast): 78.5%
growth (HCT-116 colon): 65.5%
growth (KM12 colon): 80.7%

CCOC(=O)CNP(=O)(OC[C@@H](Cc1ccccc1)NC(=O)c1cc2ccccc2s1)Oc1ccccc1 (some centres undefined)
growth (T-47D breast): 55.3%
growth (BT-549 breast): 74.6%
growth (MDA-MB-435 melanoma): 8.66% (active)
growth (SW-620 colon): 47.3%
growth (MCF7 breast): 51.2%
growth (HCT-116 colon): 71.9%
growth (KM12 colon): 42.3%

C1=CN2CC(c3ccccc3)=NNC2c2ccccc21 (centres undefined)
growth (T-47D breast): 88.7%
growth (BT-549 breast): 61.7%
growth (MDA-MB-435 melanoma): 96.5%
growth (SW-620 colon): 96.7%
growth (MCF7 breast): 67.3%
growth (HCT-116 colon): 85.6%
growth (KM12 colon): 99.4%

O=C1Nc2ccccc2/C1=C\c1nc(-c2ccccc2F)n2ccccc12
growth (T-47D breast): 21.2%
growth (BT-549 breast): 24.5%
growth (MDA-MB-435 melanoma): 44.1%
growth (SW-620 colon): 26.2%
growth (MCF7 breast): 27.8%
growth (HCT-116 colon): -36.4% (active)
growth (KM12 colon): 34.4%

NC(=O)c1c(NC(=O)c2ccccc2)sc2c1CCC(=O)C2
growth (T-47D breast): -9.93% (active)
growth (BT-549 breast): 9.17% (active)
growth (MDA-MB-435 melanoma): 8.22% (active)
growth (SW-620 colon): 15.5%
growth (MCF7 breast): 4.2% (active)
growth (HCT-116 colon): 8.7% (active)
growth (KM12 colon): 5.17% (active)

O=[N+]([O-])/C(=C/C=C/c1ccccc1)c1ccccc1
growth (T-47D breast): 46.4%
growth (BT-549 breast): 103%
growth (MDA-MB-435 melanoma): 70.6%
growth (SW-620 colon): 5.75% (active)
growth (MCF7 breast): 23.5%
growth (HCT-116 colon): -5.29% (active)
growth (KM12 colon): 38.8%

CC1(C)CC2=C3C=C[C@@H]4[C@@]5(C)CCC(=O)C(C)(C)[C@@H]5CC[C@@]4(C)[C@]3(C)CC[C@@]2(C(=O)O)CC1=O
growth (T-47D breast): 74.4%
growth (BT-549 breast): 41.5%
growth (MDA-MB-435 melanoma): 49.4%
growth (SW-620 colon): 66.9%
growth (MCF7 breast): 57.3%
growth (HCT-116 colon): 64.6%
growth (KM12 colon): 78.3%

c1cnc2[nH]cc(-c3csc(-c4cn(CCCN5CCOCC5)c5ccccc45)n3)c2c1
growth (T-47D breast): 27.1%
growth (BT-549 breast): 50.3%
growth (MDA-MB-435 melanoma): 6.18% (active)
growth (SW-620 colon): 39.5%
growth (MCF7 breast): 28.6%
growth (HCT-116 colon): 29.8%
growth (KM12 colon): 28.1%

Cc1ccc(-c2nc3nc(-c4ccc(F)cc4)nc(N4CCNCC4)c3o2)cc1
growth (T-47D breast): -27.4% (active)
growth (BT-549 breast): 99.5%
growth (MDA-MB-435 melanoma): 66%
growth (SW-620 colon): -79.3% (active)
growth (MCF7 breast): -74.2% (active)
growth (HCT-116 colon): -92.1% (active)
growth (KM12 colon): -83.7% (active)

Cc1c(-c2nc3ccc(F)cc3c(=O)[nH]2)c2ccccc2n1C
growth (T-47D breast): 36.1%
growth (BT-549 breast): 43.8%
growth (MDA-MB-435 melanoma): -38.8% (active)
growth (SW-620 colon): 16.1%
growth (MCF7 breast): 19.1%
growth (HCT-116 colon): 25.1%
growth (KM12 colon): 22%

CC(C)n1cnc2c(=S)nc[nH]c21
growth (T-47D breast): 101%
growth (BT-549 breast): 112%
growth (MDA-MB-435 melanoma): 94.9%
growth (SW-620 colon): 103%
growth (MCF7 breast): 106%
growth (HCT-116 colon): 106%
growth (KM12 colon): 102%
